{"source": "PubChem BioAssay (EPA / NIEHS)", "note": "Calls of active or inactive are those of the source. Rule for the calls: active = hit-call score of the fitted dose curve at least 0.9, where 1 is the maximum; inactive = score below 0.9."}
{"assay": "ATG_TA_CIS: Attagene CIS-FACTORIAL HepG2 Assay for human TA Basal Promoter (AID 2282964)", "details": "HepG2 Attagene CIS-factorial TA basal promoter reporter; actives raise or lower the signal", "procedure,_shortened": "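Transfected HepG2, 24 h compound exposure; RNA → RT-PCR → FAM primer extension → HpaI cut → CE fluorescence. Gain/loss-of-signal fitted against DMSO negative control. Background-control readout.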"}
{"compound": "COc1cc(-c2nc(NC(=O)c3cc4cc(C)cc(C)c4n3CC(=O)O)sc2CCC2CCCCC2)c(OC)cc1Cl", "AC50": "10.3 µM (active)"}
{"compound": "CCCCCCCCCCCC(=O)OC", "outcome": "inactive"}
{"compound": "COCCOCCOC", "outcome": "inactive"}
{"compound": "CCCCCCCCCCO", "outcome": "inactive"}
{"compound": "CCOC(=O)C(C)(C)Oc1ccc(Cl)cc1", "outcome": "inactive"}
{"compound": "CC(CO)OC(C)CO", "note": "(centres undefined) (tested in a mixture with another compound)", "outcome": "inactive"}
{"compound": "CCc1c(C(=O)NN2CCCCC2)nn(-c2ccc(Cl)cc2Cl)c1-c1ccc(Br)cc1", "outcome": "inactive"}
{"compound": "CNC(=O)[C@H]1O[C@@H](n2cnc3c(NCc4cc(Cl)ccc4OCc4cc(C)no4)ncnc32)[C@H](O)[C@@H]1N", "outcome": "inactive"}
{"compound": "C[Si]1(C)O[Si](C)(C)O[Si](C)(C)O[Si](C)(C)O1", "outcome": "inactive"}
{"compound": "CCCCc1ccc2c(n1)[C@@H](c1ccc(OC)cc1C[C@H](C)C(=O)O)[C@H](C(=O)O)[C@H]2c1ccc2c(c1)OCO2", "outcome": "inactive"}
{"compound": "O=C(O)CCCCC(=O)O", "outcome": "inactive"}
{"compound": "CCCCN(CCCC)CCCC", "outcome": "inactive"}
{"compound": "CN[C@H]1CC[C@@H](c2ccc(Cl)c(Cl)c2)c2ccc(S(N)(=O)=O)cc21", "outcome": "inactive"}
{"compound": "Cc1cc(=O)[nH]c(=S)[nH]1", "outcome": "inactive"}
{"compound": "Cc1nc(-c2ccc3c(c2)CCN(CCC2CCC(NC(=O)/C=C/c4ccc(F)cc4)CC2)CC3)no1", "note": "(centres undefined)", "outcome": "inactive"}
{"compound": "Cc1ccc(Cl)cc1", "outcome": "inactive"}
{"compound": "NC(=O)Cn1c(=O)cc(CCN2CCN(c3nccc4sccc34)CC2)c2ccc(F)cc21", "outcome": "inactive"}
{"compound": "Cc1ccccc1Cl", "outcome": "inactive"}
{"compound": "COc1cc(/C=C/C(=O)CC(=O)/C=C/c2ccc(O)c(OC)c2)ccc1O", "outcome": "inactive"}
